# Screens as filed in PubChem BioAssay.
# This is a sample that favours compounds with a hit; in the whole collection about 4.9% have one here.
# TIM10 inh = inhibits growth of TIM10 yeast strain | inhibition, % at 10 µM | S. cerevisiae TIM10 strain growth, BacTiter-Glo luminescence, 24 h | 1.4% of 330,000 active;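 active = inhibition of 40% or more at the single tested concentration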;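 note: wild-type TIM10 isogenic control strain grown at permissive 25 °C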
# NALP3 yeast inh = blocks the NALP3 inflammasome reconstituted in yeast. inhibition, % at 10 µM. AID 2825. 0.39% of 330,000 active. Yeast reconstituted NLRP3/ASC/caspase-1, beta-gal luminescence, 24 h;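 active = inhibition of 50% or more; inactive = inhibition below 50%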;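 note: plate controls were induced DMSO wells for no effect and uninduced yeast grown without galactose for full effect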
# tim10-1 inh = growth inhibitors of tim10-1 mutant yeast | S. cerevisiae tim10-1 ts strain growth, BacTiter-Glo, 24 h | inhibition, % at 20 µM | 2.2% of 330,000 active | AID 463190;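 active = inhibition of at least 40%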;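 note: mutant grown at 25 °C; 0% = DMSO wells with yeast and 100% = wells holding no yeast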
# SKKanGAS inh = inhibitors of SKKanGAS S. pyogenes growth in kanamycin (SK-promoter or general growth effect); BacTiter-Glo, 6 h; inhibition, % at 7.5 µM; 1.3% of 300,000 active; AID 1662;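 active = mean replicate score, as percent of positive control median, at least 50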;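 note: strain carries kanamycin resistance gene driven by streptokinase promoter and grows in 40 µg/ml kanamycin; loss of luminescence reflects streptokinase promoter inhibition or plain growth inhibition; 0% = median of DMSO wells and 100% = positive control at its reference dose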
# tim23-1 inh = tim23-1 yeast growth inhibition | inhibition, % at 20 µM | S. cerevisiae tim23-1 growth, BacTiter-Glo luminescence, 24 h | 1.3% of 330,000 active;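 active = growth inhibition of the mutant yeast at or above 50%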;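 note: temperature-sensitive mutant grown at 25 °C; plate controls were DMSO-treated mutant yeast for no effect and medium wells lacking yeast for full effect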
# NALP1 yeast inh = NALP1 inhibition; S. cerevisiae NALP1/ASC/caspase-1 growth, X-gal OD620, 72 h; inhibition, % at 10 µM; 0.61% of 280,000 active; AID 2071; in the data active = inhibition mostly above about 24%, no sharp cut-off; inactive = mostly below about 32%
# NALP3 confirm = confirmation of NALP3 inhibitors in yeast | AID 435006 | yeast expressing human NALP3, luminescence | 81% of 1,300 active | shares compounds with NALP3 yeast inh | inhibition, % at 10 µM; in the data active = inhibition above about 48%
# Casp1-ASC yeast = caspase-1-ASC yeast counter-screen hit | shares compounds with NALP3 yeast inh | yeast expressing Caspase-1-ASC, luminescence counter screen | inhibition, % at 10 µM | 66% of 1,000 active | AID 488784
# NALP3 retest = confirmation retest of NALP3 inhibitors in yeast. shares compounds with NALP3 yeast inh. yeast expressing human NALP3, luminescence read-out. inhibition, % at 10 µM. 53% of 1,000 active. AID 488794
# * marks the source's active call; other numbers are inactive results; nt = not tested or not shown; ! = repeats disagree. Cut-off read from the data, not from the text of the source, unless noted: active = inhibition above about 50%; inactive = the rest.
SMILES,TIM10 inh,NALP3 yeast inh,tim10-1 inh,SKKanGAS inh,tim23-1 inh,NALP1 yeast inh,NALP3 confirm,Casp1-ASC yeast,NALP3 retest
CC(=O)N(/N=C1\Sc2ccccc2C1=O)c1ccccc1C,2.2,53.9*,22.0,6.2,36.8,-6.4,48.0*,15.9,42.3
Cc1ccc(C)c(NC(=O)c2cc3ccccc3o2)c1,-13.6,54.7*,24.7,-2.5,30.7,20.9,43.7,51.6*,40.8
Cc1ccc(OCc2cc(C(=O)NC3CCOC3)no2)cc1C (stereo unspecified),-4.6,13.7,17.6,9.4,19.6,12.3,nt,nt,nt
Cc1cc(NC(=O)/C=C/c2ccccc2)no1,11.2,50.2*,-48.5,-2.4,46.4,-4.7,67.8*,38.7,46.4
Cc1ccc(NC(=O)CC2=NC(=O)C(CC(=O)Nc3ccccc3C)S2)cc1 (stereo unspecified),-6.5,-33.9,-1.5,-9.5,8.2,-1.7,nt,nt,nt
COC(=O)CN(c1ccc(C)cc1)S(=O)(=O)c1ccc(F)cc1,0.7,58.0*,20.3,-10.9,13.8,10.2,55.3*,nt,nt
O=C1N=C(N2CCOCC2)S/C1=C1\C(=O)N(Cc2ccccc2)c2ccccc21,-7.0,-5.4,26.6,4.0,1.6,20.9,nt,nt,nt
CC(NC(=O)CN1C(=O)NC(C)(c2cccc3ccccc23)C1=O)c1ccccc1 (stereo unspecified),15.2,8.9,-13.0,0.2,13.2,2.3,nt,nt,nt
CCC(=O)N1CCN(CCN=CC2=C(O)CC(c3ccc(OC)cc3)CC2=O)CC1 (stereo unspecified),-1.2,53.1*,14.5,-0.7,20.7,39.4,35.4,nt,nt
O=S(=O)(c1cccs1)N1CCN(c2ccc(Cl)cc2)CC1,-14.3,58.5*,11.0,7.8,25.3,32.7,63.3*,46.2,37.4
Clc1ccccc1OCCn1cnc2ccccc21,-7.6,75.8*,23.5,-5.9,34.5,30.0*,83.5*,78.8*,63.2*
O=c1cc(CSc2ccc(Cl)cc2)nc(-c2ccccn2)[nH]1,-33.4,64.1*,27.1,96.5*,25.0,27.2,83.6*,97.3*,91.5*
Clc1ccc(SCc2cc(N3CCOCC3)nc(-c3ccccn3)n2)cc1,19.6,50.8*,21.4,-1.1,3.1,9.7,57.0*,55.4*,53.6*
COCCNC(=O)/C(C#N)=C/c1cccc(NC(=O)c2ccccc2Cl)c1,26.9,27.3,38.4,-1.5,31.0,20.4,nt,nt,nt
CC1(C)C[C@H](O)[C@@]23C[C@@H](OC2=O)[C@]2(C)C(=CCC4[C@@]5(C)CC[C@H](O)C(C)(C)C5CC[C@]42C)[C@@H]3C1 (stereo partly specified),3.9,50.8*,8.2,8.7,10.8,nt,68.4*,41.4,41.4
Cc1ccc2nc(-c3cccs3)oc(=O)c2c1,18.7,-7.7,33.1,3.5,36.7,0.3,nt,nt,nt
CCNCCNC(=O)c1c(O)c2cccc3c2n(c1=O)CCC3,19.8,52.8*,-6.2,-2.0,25.8,-4.4,74.2*,40.6,44.2
c1ccc(CN2CCN(C(c3ccccc3)c3ccccc3)CC2)cc1,22.1,-45.3,33.3,-21.6,8.9,-27.7,nt,nt,nt
CN(C)S(=O)(=O)c1ccc(NC(=O)c2ccc(Br)o2)cc1,14.3,16.8,30.2,-4.4,35.4,11.7,nt,nt,nt
O=C(/C=C/c1cccc([N+](=O)[O-])c1)NCCSCc1cccc(Cl)c1,37.1,71.3*,38.4,-1.7,36.9,21.3,-6.3,nt,nt
COc1ccc(CCn2c(C3CCCCC3)nc3c(c(=O)c4ccccc4n3C)c2=O)cc1,34.4,67.2*,2.9,68.0*,40.9,nt,64.7*,55.2*,61.3*
Cn1c(N2CCOCC2)c(/C=N/OC(=O)c2cccnc2Cl)c2ccccc21,nt,nt,nt,-4.0,nt,13.4,nt,nt,nt
NCCc1nnc(SCc2c(F)cccc2Cl)o1,-1.4,77.5*,4.1,1.1,2.3,5.5,87.8*,71.5*,83.0*
CC(C)COc1ccc(-c2nn(-c3ccccc3)cc2CO)cc1,16.5,27.7,20.4,4.0,41.3,4.5,nt,nt,nt
Cc1cccc(N(C)c2ccc3cc(S(=O)(=O)N4CCCC4)ccc3n2)c1,-7.2,68.4*,2.4,0.0,26.7,-55.7,79.3*,74.9*,58.1*
SMILES,TIM10 inh,NALP3 yeast inh,tim10-1 inh,SKKanGAS inh,tim23-1 inh,NALP1 yeast inh,NALP3 confirm,Casp1-ASC yeast,NALP3 retest
COc1nnc(-c2ccc(N3CCOCC3)c(NC(C)=O)c2)c2ccccc12,5.6,12.0,22.0,-5.3,19.6,-1.3,nt,nt,nt
CCN(CC)c1ccc(NC(=O)CSC(=O)c2ccccc2)cc1,10.1,55.8*,-12.8,nt,27.5,nt,54.2*,56.5*,42.2
O=C1CCC([N+](=O)[O-])C(c2cc3c(cc2Cl)OCO3)N1 (stereo unspecified),3.0,22.7,11.2,4.9,4.9,-16.2,nt,nt,nt
Fc1ccc(-c2nnn3c2nc(NCc2ccccc2)c2ccccc23)cc1,-12.2,-3.5,0.3,-0.4,-0.2,nt,nt,nt,nt
CCCCOc1ccc(CSCCN)cc1Cl,4.9,67.4*,-3.0,5.6,13.3,6.6,75.7*,nt,nt
COc1ccc(C2CC(=O)C(C=NCCN3CCNCC3)=C(O)C2)cc1OC (stereo unspecified),nt,nt,nt,-0.2,nt,-7.5,nt,nt,nt
CC(C)Cn1c2ccccc2c2cc(C(=O)O)ccc21,18.1,-123.3,30.8,0.1,21.3,-9.1,8.6,nt,nt
O=C(Nc1ccc2oc(-c3cccc(F)c3)nc2c1)c1ccccc1F,21.7,-1.1,-5.8,-4.0,31.2,-10.1,nt,nt,nt
O=C1C=C(c2cc3ccccc3s2)CCC1,-0.7,18.0,9.5,-4.7,21.2,nt,nt,nt,nt
Cc1ccc(NC(=O)CCn2cccc2)cc1C,-7.6,58.7*,-14.3,-3.5,12.5,23.6,74.0*,43.0,39.4
CC(c1ccc(Cl)cc1)n1c(-c2ccc3ccccc3n2)n[nH]c1=S (stereo unspecified),30.1,20.5,37.4,-5.6,48.3,-0.8,nt,nt,nt
Cc1ccc(C)c(C(=O)COC(=O)C(C)N2C(=O)C3C4CCC(C4)C3C2=O)c1 (stereo unspecified),26.2,2.5,31.6,-0.7,24.2,8.7,nt,nt,nt
O=[N+]([O-])c1cc(Br)c(O)c(/C=N/Nc2nnnn2-c2cccc3ccccc23)c1,9.6,52.4*,24.7,66.3*,31.8,13.4,47.2*,nt,nt
CCCCCC(=O)N1CCN(CCN=CC2=C(O)CC(c3ccc(OC)cc3)CC2=O)CC1 (stereo unspecified),8.5,54.9*,0.4,-0.6,12.3,22.6,72.0*,46.5,47.9
Cc1ccc(-n2c(C)csc2=N)cc1,1.4,5.3,20.2,2.7,11.7,5.7,nt,nt,nt
